In the library only some 9.2% were active in any assay of this set; here they are far more common.
KDM4E inh – inhibitors of human JMJD2E histone demethylase; B2RXH2; JMJD2E catalytic domain, FDH-coupled NADH fluorescence (FDH is formaldehyde dehydrogenase); Potency, µM (top dose mostly 57.1 µM), for the others: at the highest dose activity change, negative = inhibition, usual class: inhibitors; 230,000 tested, 1.6% active;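 further: 0% = wells with enzyme and -100% = buffer wells without enzyme; nearly all actives have a fitted effect of over 50% in size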
HTT cytoprotect – protects HTT-Q103 PC12 cells, measured by ATP; PC12 HTT-Q103 induced, cytoprotection, ATP luminescence, 40 h; Potency, µM (highest dose often 56.4 µM), without a hit: cytoprotection (ATP increase), hits mostly activators; 230,000 tested, 0.14% active; active means well fitted curve in the direction sought with a large enough effect; inconclusive means small, poorly fitted or top-dose-only effect, or another doubt; inactive means no such curve, though single readings can be large; an effect the other way counts as inactive or inconclusive; further: % of control where 0% means no effect; nearly all actives have a fitted effect of over 45% in size
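Stable PC12 Q103-GFP cells in serum-supplemented, phenol red-free DMEM; induction by tebufenozide at 100 nM final; compound dose series; cell viability quantified luminescently from ATP.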
HPGD inh – inhibitors of human 15-hydroxyprostaglandin dehydrogenase (HPGD); 150,000 tested, 4.3% active; purified HPGD, NADH fluorescence kinetic, PGE2 substrate; AID 894; P15428; Potency, µM, for the others: at the highest dose activity change, negative = inhibition, most hits filed as inhibitors; further: on the % scale 0 is the no-effect control and ±100 the full control effect
Target sequence (P15428 whole entry, looked up): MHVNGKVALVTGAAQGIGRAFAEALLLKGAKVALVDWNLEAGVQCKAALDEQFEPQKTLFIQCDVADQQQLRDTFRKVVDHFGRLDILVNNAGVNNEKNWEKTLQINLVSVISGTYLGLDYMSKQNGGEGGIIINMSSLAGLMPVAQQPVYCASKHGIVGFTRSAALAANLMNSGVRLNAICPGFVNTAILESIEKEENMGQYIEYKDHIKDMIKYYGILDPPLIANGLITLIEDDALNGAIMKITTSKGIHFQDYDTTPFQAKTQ
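20 nM HPGD preincubated 15 min at room temperature with compound in 50 mM Tris-HCl pH 8, 0.01% Tween 20. Started with 1 mM NAD+ and 30 uM prostaglandin E2; NADH fluorescence (360/450 nm) read 5 times over 30-s intervals, last minus first.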
ALDH1A1 inh – inhibitors of human aldehyde dehydrogenase 1A1. P00352. Purified ALDH1A1, NADH fluorescence, propionaldehyde substrate. Potency, µM (highest dose often 75.3 µM), without a hit: at the top dose activity, negative = inhibition, hits mostly inhibitors. 220,000 tested, 7.3% active;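 further: plate controls were no enzyme wells and a reference inhibitor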
Target sequence (P00352 whole entry, looked up): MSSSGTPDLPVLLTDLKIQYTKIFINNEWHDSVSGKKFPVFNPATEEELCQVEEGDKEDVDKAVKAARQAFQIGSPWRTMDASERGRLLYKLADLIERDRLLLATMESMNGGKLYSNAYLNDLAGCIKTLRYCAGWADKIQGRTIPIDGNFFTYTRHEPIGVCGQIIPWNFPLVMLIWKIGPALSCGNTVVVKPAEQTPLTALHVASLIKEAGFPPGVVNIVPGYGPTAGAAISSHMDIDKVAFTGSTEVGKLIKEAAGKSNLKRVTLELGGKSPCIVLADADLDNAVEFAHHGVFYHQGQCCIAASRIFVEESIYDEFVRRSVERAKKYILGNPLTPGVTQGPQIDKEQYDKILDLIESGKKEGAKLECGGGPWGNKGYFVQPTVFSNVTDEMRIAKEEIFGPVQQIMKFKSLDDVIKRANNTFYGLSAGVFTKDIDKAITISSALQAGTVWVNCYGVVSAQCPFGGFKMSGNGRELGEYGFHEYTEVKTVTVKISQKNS
LMNA splice mod – modulators of lamin A splicing | HeLa LMNA splicing GFP/RFP minigene ratio, 48 h | Potency, µM (series often up to 46.1 µM), without a hit: top-dose ratio change, negative = inhibition, most hits filed as inhibitors | 200,000 tested, 0.01% active | AID 1487; active means well fitted inhibition curve with a large enough effect in the signal ratio, with a control signal flat, not every such curve was filed as active; inconclusive means small, poorly fitted or top-dose-only effect, or effect the other way, or a change in a side signal; the % refers to the signal ratio; further: on the % scale 0 is the no-effect control and ±100 the full control effect
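Read-out is the ratio of GFP to DsRed2 object intensity, acquired by 488 nm laser-scanning cytometry on HeLa lamin A-EGFP minigene reporter cells. Compound incubation 48 hrs at 37 °C in Opti-MEM with 2% FBS; DMSO 0.5% final.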
HttQ103 aggreg – reduces HttQ103-GFP aggregates in PC12 cells. PC12 HttQ103-GFP aggregates, Acumen cytometry, 40 h. Potency, µM (highest dose often 46.1 µM), without a hit: at the top dose activity change, negative = inhibition, actives largely listed as inhibitors. 220,000 tested, 1.1% active. AID 1688; active means well fitted curve in the direction sought with a large enough effect; inconclusive means small, poorly fitted or top-dose-only effect, or another doubt; inactive means no such curve, though single readings can be large; an effect the other way counts as inactive or inconclusive; further: on the % scale 0 is the no-effect control and ±100 the full control effect; nearly all actives have a fitted effect of over 60% in size
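PC12 cells with ecdysone-inducible HTT exon1 Q103-GFP, induced by 100 nM tebufenozide, given compounds in a concentration series. GFP aggregates (1–25 um, 6 SD above background) counted in lysates by laser-scanning cytometry, 488 nm excitation.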
* marks the source's active call; other numbers are inactive results; ? = inconclusive; . = not tested or not shown; [ ] = another dose, or the depositor's remark. Unless noted, the call rests on the fitted dose curve; in most records, active means well fitted inhibition curve with a large enough effect (not every such curve was filed as active); inconclusive means small, poorly fitted or top-dose-only effect, or another doubt; inactive means no such curve, though single readings can be large or run the other way. Potency means the concentration at half of the fitted maximal effect.

SMILES	KDM4E inh	HTT cytoprotect	HPGD inh	ALDH1A1 inh	LMNA splice mod	HttQ103 aggreg
Cc1nc2nc(-c3ccccc3)[nH]n2c(=O)c1C	?	-25%	-21%	-10%	7%	-15%
CCOC(=O)c1ccc(NC(=O)CC2NCCNC2=O)cc1 (stereo unspecified)	-3%	1%	-5%	-5%	11%	-3%
COc1ccc(Oc2ncc3ncc(=O)n(C)c3n2)cc1	.	17%	.	17%	-11%	.
O=C(NCCn1cccc1)c1cccc2ccccc12	0%	-19%[0.074 µM]	32µM*	-4%	13%	28%
CCn1c(CNC(=O)COc2ccc(C(C)C)cc2)nnc1SCC(=O)Nc1ccc(F)cc1	-4%	-21%	-12%	28µM*	-4%	-7%
S=c1[nH]nc(-c2cccs2)n1/N=C/c1cn(-c2ccccc2)nc1-c1ccccc1	3%	3%[10 µM]	.	.	.	-9%[9.22 µM]
O=C(Cc1c(Sc2ccccc2)c2ccccc2n1Cc1ccccc1)NCCO	-1%	.	?	-2%	-3%	2%
COc1cc(NC(=O)C(=O)NCCN2CCNCC2)c(OC)cc1Cl	-4%	-57%	.	?	.	11%
CCOC(=O)c1sc(NC(=O)CSc2nccc(C)n2)c(C#N)c1C	1%	0%	-8%	-1%	2%	12%
COc1cc(OC)cc(C(=O)OCn2nnc3ccccc3c2=O)c1	-4%	11%[10 µM]	-11%	-6%	-2%	10%
CN(C)CCCN(Cc1ccccc1)C(=S)Nc1cccc(C(F)(F)F)c1	2%	.	.	-4%	?	0.0006µM*
Cc1ccc(CNC(=O)Cc2cccs2)cc1	-4%	-29%	16µM*	5%	8%	11%
CCCCCn1c(CN2CCN(c3cc(Cl)ccc3C)CC2)nc2c1c(=O)[nH]c(=O)n2C	7%	-3%	-12%	14µM*	?	11%
Cc1cc(NC(=O)c2ccccc2Oc2ccccc2)no1	-3%	-2%[1.9 µM]	-13%	-3%	?	-7%
N#Cc1c(Nc2ccc(F)cc2)sc(C(=O)c2ccc(F)cc2)c1N	1%	-11%	?	22µM*	6%	7%
COc1ccc2cc3c(N)nn(C(=O)C4CCC(C(C)(C)C)CC4)c3nc2c1 (stereo unspecified)	-12%	.	?	?	?	10µM*
O=C(Nc1nccs1)c1cnccn1	1%	11%[10 µM]	-9%	0%	-3%	-13%
CCS(=O)(=O)N1CCC(C(=O)N2CCOCC2)CC1	-4%	10%	-14%	10%	11%	-12%
CN1CCN(C(c2ccccn2)c2cc(Cl)c3cccnc3c2O)CC1 (stereo unspecified)	25µM*	-124%	.	10µM*	?	?
COc1cc2c(Nc3ccc(Br)cc3F)ncnc2cc1OCC1CCN(C)CC1	.	-94%	.	.	.	13µM*
CCNC(=O)CCS(=O)(=O)c1ccc2ccccc2c1	?	-12%[1.9 µM]	32µM*	?	-7%	-6%
O=C1CC(Sc2ncccn2)C(=O)N1c1ccccc1 (stereo unspecified)	6%	7%	-10%	22µM*	5%	10%[9.22 µM]
O=C1c2ccccc2C(Nc2ccc(Cl)cn2)N1Cc1ccccc1 (stereo unspecified)	-9%	-65%	-21%	13µM*	6%	?
COc1ccc(-n2c(C)nc3cc(C(=O)N4CCOCC4)ccc32)cc1	0%	-14%	2.2µM*	?	10%	8%
O=C(Cn1cnc2c(nnn2Cc2ccccc2F)c1=O)NCc1ccco1	6%	-28%	32µM*	-2%	16%	28%
SMILES	KDM4E inh	HTT cytoprotect	HPGD inh	ALDH1A1 inh	LMNA splice mod	HttQ103 aggreg
Cc1nc2c(-c3ccccc3)c[nH]n2c(=O)c1Cc1ccccc1	?	-150%	.	?	.	7.1µM*
CCOC(=O)N1CCc2c(sc3nc4n(c(=O)c23)N=C(c2ccc(OC)cc2)CS4)C1	4%	-12%[10 µM]	.	.	.	-13%[9.22 µM]
COc1cccc(CCc2nnc(CCC(=O)NCCc3cccc(C)n3)o2)c1	6%	26%[10 µM]	.	?	4%[46 µM]	19%[9.22 µM]
CC1CN(S(=O)(=O)c2cccc3cnccc23)CCN1 (stereo unspecified)	1%	.	-10%	7%	?	.
Cc1ccc(NC(=O)N2CCC(N3CCN(Cc4ccccc4)C(=O)C3=O)CC2)cc1Cl	.	.	.	.	17%[46 µM]	.
CCCC(NC(C)C(=O)N1C(C(=O)O)CC2CCCCC21)C(=O)OCC (stereo unspecified)	-3%	-28%	-12%	3%	.	.
O=C(COC(=O)c1ccc2c(c1)S(=O)(=O)c1ccccc1C2=O)NC1CC1	-5%	-6%[10 µM]	.	14µM*	2%[46 µM]	29%
CC(C)c1ccc(S(=O)(=O)/N=C2/C=C(Sc3ncn[nH]3)C(=O)c3ccccc32)cc1	1%	-98%[10 µM]	1.4µM*	1.8µM*	?	3.5µM*
CCC(=O)N1Cc2ccccc2-c2ccccc2C1=O	?	3%[0.074 µM]	-5%	-1%	12%	5.6µM*
O=C(CCCSc1nc2ccccc2s1)NCc1ccc2c(c1)OCO2	-5%	2%[1.9 µM]	-24%	3.5µM*	-18%	5%
COC(=O)c1ccc2c(c1)C(C)(C)C(/C=C/c1ccccc1O)=[N+]2C	?	-110%	?	?	?	3.5µM*
O=C1C(Nc2ccccc2)=C(NS(=O)(=O)c2ccccc2)C(=O)c2ccccc21	9%	.	1%	-11%	?	-4%
Cc1ccc(C(C[N+](=O)[O-])c2c(-c3ccccc3O)[nH][nH]c2=O)cc1 (stereo unspecified)	?	15%[10 µM]	-24%	20µM*	?	?
COc1cccc(-c2noc(CCC(=O)NCC3CCCO3)n2)c1 (stereo unspecified)	3%	-5%	.	5%	.	-14%
Cc1cc(C)cc(Nc2cc(=O)n(C3CCCCC3)c(=O)[nH]2)c1	-24%	-50%	-5%	0.45µM*	4%	?
COc1cc(/C=N/n2c(-c3n[nH]c4c3CCC4)n[nH]c2=S)cc(OC)c1O	-9%	5%[10 µM]	.	.	.	-18%[9.22 µM]
COC(=O)[C@@]1(Cc2ccccc2)[C@H]2c3cc(C(=O)N4CCCC4)n(Cc4cccc5ccccc45)c3C[C@H]2CN1C(=O)c1ccccc1	5%	20%	-9%	0%	.	.
CCCc1nc(SCc2cccnc2)c2c(=O)n(C)c(=O)n(C)c2n1	4%	22%	-5%	?	5%	-13%
COc1ccc(Cl)cc1NC(=O)CSc1nnc(CNC(=O)c2ccco2)o1	-1%	-18%	.	-3%	.	-8%
CCN(CC)S(=O)(=O)c1ccc2c(c1)nc(CCC(=O)Nc1ccc3c(c1)OCO3)n2C	5%	-19%[10 µM]	-1%	7.9µM*	-18%	8%
CCN1C(=O)N[C@@H](c2ccco2)C(C(=O)OC)=C1C	11%[11.4 µM]	11%[10 µM]	-8%	11%[13.5 µM]	?	.
Nc1nc(SCC(=O)N2CCCc3ccccc32)[nH]c(=O)c1-c1ccccc1	-7%	-6%[0.074 µM]	-16%	22µM*	-7%	?

Bioassay records deposited in PubChem by National Center for Advancing Translational Sciences (NCATS).
